# This is a sample that favours compounds with a hit; in the whole collection about 12% have one here.
# G9a inh: qHTS Assay for Inhibitors of Histone Lysine Methyltransferase G9a; G9a H3K9 monomethylation, AlphaScreen, 2 h; Potency, µM (titrated, usually from 102 µM), for the others: at the highest dose activity, negative = inhibition, most hits filed as inhibitors; 350,000 compounds, 8.8% hits; AID 504332, 2011; note: % is set by controls: 0 for no effect and ±100 for the full control effect; nearly all actives have a fitted effect of over 75% in size
# Target sequence (Q96KQ7 913-1193 limits assumed): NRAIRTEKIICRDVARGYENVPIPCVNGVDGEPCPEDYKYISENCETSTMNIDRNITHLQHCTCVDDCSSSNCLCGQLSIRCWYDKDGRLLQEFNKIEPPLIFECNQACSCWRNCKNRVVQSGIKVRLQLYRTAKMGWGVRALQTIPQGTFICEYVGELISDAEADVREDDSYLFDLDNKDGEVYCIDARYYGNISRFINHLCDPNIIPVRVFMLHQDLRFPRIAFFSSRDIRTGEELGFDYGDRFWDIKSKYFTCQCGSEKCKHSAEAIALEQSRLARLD
#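 Readings reflect AlphaScreen signal from monomethyl-H3K9 antibody detection. HMT at 20 nM; substrate b-H3K9 500 nM; cofactor SAM 20 uM; 2 h RT reaction; compounds tested as titrations in qHTS with 15 min preincubation.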
# Sfp PPTase inh: qHTS Assay for Inhibitors of Bacillus subtilis Sfp phosphopantetheinyl transferase (PPTase) | Biochemical Sfp PPTase activity, qHTS | Potency, µM, for the others: largest response in the series, negative = inhibition, actives largely listed as inhibitors | 310,000 compounds, 3.5% hits | AID 1490, 2009 | 4'-phosphopantetheinyl transferase ffp (Bacillus subtilis), Q9F4F7;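 note: the enzyme is Sfp with the accession as filed and its product quenches rhodamine fluorescence; 0% = enzyme reaction without inhibitor and -100% = no enzyme wells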
#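 After 15 min at room temperature with compound, 15 nM Sfp received 5 uM rhodamine-CoA plus 12.5 uM BHQ-2-ybbR (50 mM Hepes pH 7.6, 10 mM MgCl2). Rate came from the fluorescence difference over 30 min, ex 525/em 598 nm.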
# HP1b chromo inh: HTS for Inhibitors of HP1-beta Chromodomain Interactions with Methylated Histone Tails; Chromobox protein homolog 1 (Homo sapiens), P83916; Potency, µM (doses to about 114 µM), inactives show at the highest dose activity change, negative = inhibition, most hits filed as inhibitors; 390,000 compounds, 0.56% hits; AlphaScreen HP1-beta / biotin-H3K9me3 peptide binding; note: nearly all actives have a fitted effect of over 70% in size
# Target sequence (P83916 whole entry, looked up): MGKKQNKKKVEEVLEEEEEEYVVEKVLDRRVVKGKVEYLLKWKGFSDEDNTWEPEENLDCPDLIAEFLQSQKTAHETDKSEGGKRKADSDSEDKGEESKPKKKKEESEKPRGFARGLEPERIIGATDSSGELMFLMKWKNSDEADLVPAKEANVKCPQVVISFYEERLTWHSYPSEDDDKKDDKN
#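 AlphaScreen: HP1-beta (50 nM) preformed 30 min with biotin-H3(1-18)K9me3 peptide (50 nM) in PBS pH 7.4, 0.01% Tween-20. Compound added for 30 min at RT, then streptavidin donor/nickel chelate acceptor beads (10 ug/mL) for 30 min.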
# L3MBTL1 inh: qHTS Assay for the Inhibitors of L3MBTL1; AlphaScreen L3MBTL1–H3K9me1 peptide binding; Potency, µM (highest dose often 57.1 µM), for inactives: top-dose activity, negative = inhibition, hits mostly inhibitors; 230,000 compounds, 0.66% hits; note: % is set by controls: 0 for no effect and ±100 for the full control effect; nearly all actives have a fitted effect of over 60% in size
#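 AlphaScreen assay: L3MBTL1 (50 nM final) was preincubated 30 min at room temperature with biotinylated H3(1-15)K9me1 peptide (75 nM final), then 30 min with library compounds; streptavidin donor and nickel chelate acceptor beads (10 ug/mL final) added, 30 min dark.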
# JMJD2A Tudor inh: qHTS Assay for Inhibitors of JMJD2A-Tudor Domain; 390,000 compounds, 4.4% hits; AlphaScreen JMJD2A-Tudor / H3K4me3 peptide binding; Potency, µM (titrated, usually from 114 µM), for the others: at the top dose activity change, negative = inhibition, actives largely listed as inhibitors; AID 504339, 2011; note: % is set by controls: 0 for no effect and ±100 for the full control effect; nearly all actives have a fitted effect of over 50% in size
# BAZ2B block: qHTS Assay for Inhibitors of BAZ2B. Potency, µM (highest dose often 114 µM), without a hit: at the top dose activity change, negative = inhibition, usual class: inhibitors. 360,000 compounds, 4.4% hits. Bromodomain adjacent to zinc finger domain protein 2B (Homo sapiens), Q9UIF8. AlphaScreen BAZ2B-H3K14Ac peptide displacement; note: % is set by controls: 0 for no effect and ±100 for the full control effect; nearly all actives have a fitted effect of over 60% in size
#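 Inhibition is scored as reduced AlphaScreen emission. The BAZ2B/b-H3(5-23)K14Ac complex (50 nM each) in PBS pH 7.4, 0.01% Tween-20 meets compound (up to 110 uM) for 30 min at RT before bead addition.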
# An asterisk follows results filed as active; ? = inconclusive; . = not tested or not shown; [ ] = dose if it differs, or a comment. Calls come from the whole dose curve; as a rule, active = well fitted curve in the direction sought with a large enough effect; inconclusive = small, poorly fitted or top-dose-only effect, or another doubt; inactive = no such curve, though single readings can be large; an effect the other way counts as inactive or inconclusive. Potency is the fitted concentration of half-maximal effect.
SMILES,G9a inh,Sfp PPTase inh,HP1b chromo inh,L3MBTL1 inh,JMJD2A Tudor inh,BAZ2B block
O=C(CN1C(=O)COc2ccccc21)NCCc1ccc(Cl)cc1,0%[59 µM],.,32%,.,-8%,-1%
CCn1c2ccccc2c2nnc(SCc3ccccc3)nc21,23%,-12%,70%,7%,9%,10%
CCN(CC)Cc1oc(CO)cc(=O)c1O,13µM*,-11%,?,1.1µM*,?,32µM*
COc1ccc(C/C(C)=N/NC(=O)c2ccc(Cl)cc2)cc1,29%,-22%,32%,8%,-4%,.
COc1ccc(-c2cc(C(=O)Nc3c(C)nn(Cc4ccccc4C)c3C)no2)cc1,3%[59 µM],.,17%,.,-9%,4%
Cc1ccc(Nc2nnc(SCC(=O)NC(Cc3c[nH]c4ccccc34)C(=O)O)s2)cc1 (centres undefined),13µM*,-13%,1%,-6%,-23%,50µM*
CC(Oc1ccc(F)cc1)C(=O)Nc1cccc(-c2nn[nH]n2)c1 (centres undefined),25µM*,32µM*,0%,.,-23%,-17%
CCN(CC)CCNC(=O)c1ccc2c(c1)N(Cc1ccccc1)C(=O)c1ccccc1S2=O (centres undefined),-15%[59 µM],.,6%,.,-1%,-13%
Brc1ccc(OCCCCCN2CCOCC2)cc1,3.2µM*,-16%,-25%,.,3.2µM*,35µM*
O=C1CCCC(O)=C1N=Nc1c(Cl)cc(Cl)cc1Cl,8.9µM*,-14%,10%,-14%,?,50µM*
Cc1c(C(=O)NN)nn(-c2ccc(Cl)cc2)c(=O)c1C#N,45µM*,7%,6%,?,-25%,-11%
CCN(CC)S(=O)(=O)c1cccc(NC(=O)c2ccc(C#N)cc2)c1,20µM*,4%,35%,7%,-12%,-17%
COc1ccc(-n2c(Cc3cccn3C)nnc2SCC(=O)Nc2ccccc2)cc1,28µM*,-1%,-18%,-17%,?,?
O=C(O)c1cc([N+](=O)[O-])c(Sc2nc3ccccc3[nH]2)c([N+](=O)[O-])c1,40µM*,50µM*,26%,.,-7%,-7%
Cc1nn(Cc2ccc(F)cc2)c(C)c1NC(=O)c1cc2ncc(Br)cn2n1,?,9%,-8%,-19%,?,?
C=CCOc1ccc(/C(O)=C2/C(=O)C(=O)N(CCCN3CCOCC3)C2c2ccccc2)cc1 (centres undefined),.,.,-7%,.,?,.
O=C(CCCNC(=O)c1ccc(Cl)cc1)Nc1ncccc1O,16%,14%,21%,.,-18%,?
Cc1ccccc1NC(=O)C1CCN(C(=O)c2cnn(-c3ccccc3)c2-n2cccc2)CC1,11%[59 µM],.,8%,.,-14%,-2%
CCOc1ccccc1CN1CCc2nc(Nc3ccc4c(c3)OCCO4)ncc2C1,?,.,?,.,56µM*,40µM*
O=C(CSc1n[nH]c(-c2ccccc2)n1)Nc1ccc(N2CCOCC2)cc1,?,3%,-14%,-3%[11.4 µM],-16%,?
N/N=C(\Cc1cscn1)c1ccc(O)cc1O,10µM*,-24%,36%,-8%,-14%,-14%
Cc1cc(=O)n2c(C(=O)Nc3ccc(C(=O)OC(C)C)cc3)c(C(=O)Nc3ccccc3)sc2n1,45µM*,-21%,62%,4%,-18%,-21%
Cc1ccc(OCCSc2nc(-c3ccccc3C)nc3cc(=O)[nH]n23)cc1Cl,44%[59 µM],.,51%,.,-32%,22%
Cc1cc(C)nc(/N=C2/NC(=O)CS2)n1,20µM*,32µM*,-14%,6%,22µM*,?
COc1ccc(C(=O)N2CCc3cc(OC)c(OC)cc3C2COc2ccc3c(C)cc(=O)oc3c2)c(OC)c1 (centres undefined),10%[59 µM],.,34%,.,-2%,5%

# Screening results as filed in PubChem BioAssay.
